Assay results as given in PubChem BioAssay (NCATS).
Results filed as inconclusive are left out. Where a call stands in place of a potency, no number is given. Activity calls are given as the source filed them. The call rests on the fitted dose curve; in most records, active means well fitted inhibition curve with a large enough effect; inconclusive means small, poorly fitted or top-dose-only effect; inactive means no such curve, though single readings can be large or run the other way.

Biological target: Rap guanine nucleotide exchange factor 4 (Homo sapiens) (UniProt Q8WZA2)
Assay: Confirmatory qHTS for antagonist of cAMP-regulated guanine nucleotide exchange factor 4 (EPAC2) (AID 1645885); further: nearly all actives have a fitted effect of over 25% in size

Rap guanine nucleotide exchange factor 4 (Homo sapiens), sequence (Q8WZA2 whole entry, looked up): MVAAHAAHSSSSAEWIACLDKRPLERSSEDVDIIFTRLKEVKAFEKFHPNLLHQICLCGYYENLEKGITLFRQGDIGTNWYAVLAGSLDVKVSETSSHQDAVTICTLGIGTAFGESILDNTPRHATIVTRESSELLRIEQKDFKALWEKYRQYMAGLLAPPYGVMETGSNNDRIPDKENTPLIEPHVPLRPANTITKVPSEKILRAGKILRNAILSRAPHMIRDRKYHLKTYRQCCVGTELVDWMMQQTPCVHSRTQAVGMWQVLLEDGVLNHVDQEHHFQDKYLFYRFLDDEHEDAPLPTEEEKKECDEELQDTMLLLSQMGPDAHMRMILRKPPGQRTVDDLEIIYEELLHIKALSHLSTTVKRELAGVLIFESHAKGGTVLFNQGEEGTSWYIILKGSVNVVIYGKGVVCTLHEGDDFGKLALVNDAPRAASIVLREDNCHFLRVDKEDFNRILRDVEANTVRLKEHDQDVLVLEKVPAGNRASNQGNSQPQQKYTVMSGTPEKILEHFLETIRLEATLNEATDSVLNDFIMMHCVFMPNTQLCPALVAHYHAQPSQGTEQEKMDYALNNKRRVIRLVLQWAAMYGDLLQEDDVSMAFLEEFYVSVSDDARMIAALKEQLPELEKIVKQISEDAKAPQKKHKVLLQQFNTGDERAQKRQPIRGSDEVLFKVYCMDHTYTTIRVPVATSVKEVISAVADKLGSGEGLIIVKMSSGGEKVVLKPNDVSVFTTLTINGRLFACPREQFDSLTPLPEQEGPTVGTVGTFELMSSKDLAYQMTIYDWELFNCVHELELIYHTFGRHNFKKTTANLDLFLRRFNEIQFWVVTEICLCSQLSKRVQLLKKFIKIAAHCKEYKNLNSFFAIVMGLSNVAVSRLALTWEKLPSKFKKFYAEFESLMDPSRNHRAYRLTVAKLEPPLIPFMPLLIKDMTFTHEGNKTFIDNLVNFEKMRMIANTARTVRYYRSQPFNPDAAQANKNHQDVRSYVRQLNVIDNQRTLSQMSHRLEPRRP

SMILES: Cc1noc(C)c1C(=O)N1CCC2(CCN(Cc3ccc(C#N)cc3)CC2)CC1
- Potency: inactive
